# Reference: PubChem BioAssay (EPA / NIEHS)
# Results filed as inconclusive are left out. Activity calls are given as the source filed them. How the source made its calls, unless noted: active means hit-call score of the fitted dose curve at least 0.9, where 1 is the maximum; inconclusive means response in the unintended direction; inactive means score below 0.9.
# Experiments:
# [1] = read-out: Cytochrome P450 2B6 (Homo sapiens) (UniProt P20813); experiment: CLD_CYP2B6_6hr: CellzDirect (CLD) Gene Expression Assay for xenobiotic metabolism (CYP2B6) at 6 hours (AID 2283677);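 further: actives raise CYP2B6 transcript above DMSO baseline so AC50 marks an inducer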
# How it was run: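 Primary human hepatocytes dosed with chemicals at multiple concentrations, vehicle 0.2% DMSO; CYP2B6 mRNA induction measured 6 h after dosing by quantitative nuclease protection assay with chemiluminescence, gain of signal fitted relative to DMSO.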
# [2] = CCTE_Padilla_ZF_144hpf_TERATOSCORE: (Legacy) CCTE's 144 Hour Post-fertilization zebrafish Assay Teratoscore, Padilla Lab (AID 2283679; active means hit-call score of the fitted dose curve at least 0.9, where 1 is the maximum; inactive means score below 0.9;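 on AC50: zebrafish embryos with chorions exposed by immersion from 6-8 hpf to 5 dpf with daily renewal; teratogenicity score from eye scoring of death hatching and malformations at 144 hpf; higher score means more developmental defects relative to DMSO baseline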)
# How it was run: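 Larvae scored by eye at 144 hpf for death, hatching and malformations after a day in clean Hanks'. Before that, daily-renewed exposure at 80 uM (0.4% DMSO, 26C) from roughly 6-8 hpf through 5 dpf, 4 embryos per chemical.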
# [3] = read-out: HMG-CoA synthase (HMGCS2), HMGCS2 (gene 3158); experiment: CLD_HMGCS2_6hr: CellzDirect (CLD) Gene Expression Assay for HMG-CoA synthase (HMGCS2) at 6 hours (AID 2283682);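 further: actives raise HMGCS2 transcript above the 0.2% DMSO vehicle baseline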
# How it was run: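 Primary human hepatocytes dosed daily with fresh chemical, 0.2% DMSO vehicle; HMGCS2 mRNA measured at 6 h by qNPA chemiluminescence. Gain of signal fitted against DMSO; cytotoxicity flagged from phase-contrast morphology.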
# [4] = read-out: xenobiotic metabolism (CYP1A2), CYP1A2 (gene 1544); experiment: CLD_CYP1A2_24hr: CellzDirect (CLD) Gene Expression Assay for xenobiotic metabolism (CYP1A2) at 24 hours (AID 2283683)
# How it was run: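 Primary human hepatocytes from two donor preparations dosed daily with multiple concentrations of chemical, 0.2% DMSO vehicle. CYP1A2 mRNA at 24 h quantified by qNPA chemiluminescence; gain of signal analyzed relative to DMSO. Cytotoxicity flagged by phase-contrast morphology.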
# [5] = read-out: Cytochrome P450 2B6 (Homo sapiens) (UniProt P20813); experiment: CLD_CYP2B6_24hr: CellzDirect (CLD) Gene Expression Assay for xenobiotic metabolism (CYP2B6) at 24 hours (AID 2283686)
# How it was run: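 Primary human hepatocytes dosed daily for two days with fresh solutions, harvested at 24 hours; mRNA induction quantified by qNPA chemiluminescence, gain of signal vs 0.2% DMSO vehicle. Cytotoxicity annotated from phase-contrast morphology.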
# [6] = CLD_ACTIN_6hr: CellzDirect (CLD) Gene Expression Assay for Baseline Control (Actin) at 6 hours (AID 2283676);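 further: active means increased actin mRNA relative to DMSO vehicle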
# How it was run: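 Primary human hepatocytes dosed with fresh chemical solutions (vehicle 0.2% DMSO), harvested at 6 h. Actin mRNA quantified by quantitative nuclease protection assay with chemiluminescent read-out, as background control relative to DMSO.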
# [7] = read-out: Broad substrate specificity ATP-binding cassette transporter ABCG2 (Homo sapiens) (UniProt Q9UNQ0); experiment: CLD_ABCG2_24hr: CellzDirect (CLD) Gene Expression Assay for ABC Transporter (ABCG2) at 24 hours (AID 2283685)
# How it was run: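 Primary human hepatocytes were dosed daily with ToxCast chemicals at multiple concentrations (vehicle 0.2% DMSO). ABCG2 mRNA was measured at 24 h by qNPA chemiluminescence; induction was scored as gain of signal versus DMSO.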
# [8] = read-out: Cytochrome P450 2C9 (Homo sapiens) (UniProt P11712); experiment: CLD_CYP2C9_24hr: CellzDirect (CLD) Gene Expression Assay for xenobiotic metabolism (CYP2C9) at 24 hours (AID 2283688)
# How it was run: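 Primary human hepatocytes from two donor preparations, dosed daily for two days at multiple concentrations; vehicle 0.2% DMSO. CYP2C9 mRNA induction at 24 h measured by qNPA chemiluminescence relative to DMSO; cytotoxicity annotated from morphology.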
# [9] = read-out: Cytochrome P450 3A4 (Homo sapiens) (UniProt P08684); experiment: CLD_CYP3A4_24hr: CellzDirect (CLD) Gene Expression Assay for xenobiotic metabolism (CYP3A4) at 24 hours (AID 2283689)
# How it was run: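 Primary human hepatocytes from two donors dosed daily with fresh compound for two days, 0.2% DMSO vehicle. CYP3A4 mRNA at 24 hr by qNPA chemiluminescence; gain-of-signal fit versus DMSO, cytotoxicity flagged by morphology.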
# [10] = read-out: HMG-CoA synthase (HMGCS2), HMGCS2 (gene 3158); experiment: CLD_HMGCS2_24hr: CellzDirect (CLD) Gene Expression Assay for HMG-CoA synthase (HMGCS2) at 24 hours (AID 2283691)
# How it was run: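 Primary human hepatocytes from two donor preparations, dosed daily with fresh solutions; vehicle 0.2% DMSO, 24 h harvest. HMGCS2 mRNA quantified by qNPA with S1 nuclease digestion and chemiluminescence; gain fitted versus DMSO, cytotoxicity annotated by morphology.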
# [11] = read-out: alkyl and aryl transferase (GSTA2), GSTA2 (gene 2939); experiment: CLD_GSTA2_24hr: CellzDirect (CLD) Gene Expression Assay for alkyl and aryl transferase (GSTA2) at 24 hours (AID 2283693)
# How it was run: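 Primary human hepatocytes (two donor preparations) dosed daily for two days with chemicals at multiple concentrations (vehicle 0.2% DMSO); GSTA2 mRNA at 24 h measured by qNPA chemiluminescence, gain-of-signal versus DMSO.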
# [12] = read-out: Cytochrome P450 2C19 (Homo sapiens) (UniProt P33261); experiment: CLD_CYP2C19_6hr: CellzDirect (CLD) Gene Expression Assay for xenobiotic metabolism (CYP2C19) at 6 hours (AID 2283678)
# How it was run: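 Primary human hepatocytes from two donor preparations were dosed daily, with 0.2% DMSO as vehicle, and harvested 6 h after dosing. CYP2C19 mRNA induction was measured by qNPA chemiluminescence and fitted as gain of signal against DMSO.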
# [13] = read-out: organic anion transporter (SLCO1B1), SLCO1B1 (gene 10599); experiment: CLD_SLCO1B1_24hr: CellzDirect (CLD) Gene Expression Assay for organic anion transporter (SLCO1B1) at 24 hours (AID 2283690)
# How it was run: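 Primary human hepatocytes (two donor preparations) dosed daily for two days with chemicals at multiple concentrations, 0.2% DMSO vehicle. SLCO1B1 mRNA at 24 h measured by qNPA chemiluminescence; induction fitted relative to DMSO.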
# [14] = read-out: sulfotransferase (SULT2A), SULT2A1 (gene 6822); experiment: CLD_SULT2A_24hr: CellzDirect (CLD) Gene Expression Assay for sulfotransferase (SULT2A) at 24 hours (AID 2283694);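 on AC50: potency for increased SULT2A1 mRNA level as induction over DMSO baseline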
# How it was run: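 Primary human hepatocytes from two donor preparations were dosed daily with fresh solutions, vehicle 0.2% DMSO. At 24 h, lysates went to quantitative nuclease protection (qNPA) with S1 digestion and chemiluminescent readout. Cytotoxicity was annotated from phase-contrast morphology.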
# [15] = read-out: Glyceraldehyde-3-phosphate dehydrogenase (Homo sapiens) (UniProt P04406); experiment: CLD_GAPDH_6hr: CellzDirect (CLD) Gene Expression Assay for Baseline Control (Glyceraldehyde 3-phosphate dehydrogenase) at 6 hours (AID 2283681);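 further: active means increased signal relative to DMSO vehicle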
# How it was run: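 Primary human hepatocytes from two donor preparations, dosed at multiple concentrations with 0.2% DMSO vehicle; GAPDH mRNA measured 6 h after dosing by chemiluminescent quantitative nuclease protection assay (qNPA) on denatured lysates. Serves as background control; cytotoxicity annotated by morphology.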
# [16] = read-out: ABC Transporter (ABCB1), ABCB1 (gene 5243); experiment: CLD_ABCB1_24hr: CellzDirect (CLD) Gene Expression Assay for ABC Transporter (ABCB1) at 24 hours (AID 2283684)
# How it was run: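 Primary human hepatocytes, two donor preparations, dosed daily with fresh solutions; vehicle 0.2% DMSO; harvested at 24 h. ABCB1 mRNA measured by quantitative nuclease protection assay (chemiluminescence); morphology-based cytotoxicity annotated.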
# [17] = read-out: ABC Transporter (ABCB11), ABCB11 (gene 8647); experiment: CLD_ABCB11_6hr: CellzDirect (CLD) Gene Expression Assay for ABC Transporter (ABCB11) at 6 hours (AID 2283675);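 further: hits raise ABCB11 mRNA level so AC50 marks induction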
# How it was run: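 Human primary hepatocytes (two donor preparations) given fresh chemical daily at multiple concentrations, vehicle 0.2% DMSO. ABCB11 mRNA induction measured 6 h after dosing by qNPA chemiluminescence versus DMSO; cytotoxicity annotated from morphology.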
# Sequence of Cytochrome P450 2C19 (Homo sapiens) (P33261 whole entry, looked up): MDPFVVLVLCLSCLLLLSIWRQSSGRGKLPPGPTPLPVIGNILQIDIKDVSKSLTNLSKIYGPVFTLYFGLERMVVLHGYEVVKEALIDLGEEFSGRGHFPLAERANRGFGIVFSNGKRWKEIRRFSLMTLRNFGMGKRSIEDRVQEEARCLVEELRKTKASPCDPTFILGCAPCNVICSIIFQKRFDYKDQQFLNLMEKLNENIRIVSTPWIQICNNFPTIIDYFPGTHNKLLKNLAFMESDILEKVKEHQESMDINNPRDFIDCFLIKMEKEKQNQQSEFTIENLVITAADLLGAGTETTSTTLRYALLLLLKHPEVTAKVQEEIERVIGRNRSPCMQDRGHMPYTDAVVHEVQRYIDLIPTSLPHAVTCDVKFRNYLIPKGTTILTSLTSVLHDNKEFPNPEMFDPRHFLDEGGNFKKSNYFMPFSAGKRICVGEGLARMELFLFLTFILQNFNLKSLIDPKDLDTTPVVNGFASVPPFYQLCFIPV
# Sequence of Cytochrome P450 3A4 (Homo sapiens) (P08684 whole entry, looked up): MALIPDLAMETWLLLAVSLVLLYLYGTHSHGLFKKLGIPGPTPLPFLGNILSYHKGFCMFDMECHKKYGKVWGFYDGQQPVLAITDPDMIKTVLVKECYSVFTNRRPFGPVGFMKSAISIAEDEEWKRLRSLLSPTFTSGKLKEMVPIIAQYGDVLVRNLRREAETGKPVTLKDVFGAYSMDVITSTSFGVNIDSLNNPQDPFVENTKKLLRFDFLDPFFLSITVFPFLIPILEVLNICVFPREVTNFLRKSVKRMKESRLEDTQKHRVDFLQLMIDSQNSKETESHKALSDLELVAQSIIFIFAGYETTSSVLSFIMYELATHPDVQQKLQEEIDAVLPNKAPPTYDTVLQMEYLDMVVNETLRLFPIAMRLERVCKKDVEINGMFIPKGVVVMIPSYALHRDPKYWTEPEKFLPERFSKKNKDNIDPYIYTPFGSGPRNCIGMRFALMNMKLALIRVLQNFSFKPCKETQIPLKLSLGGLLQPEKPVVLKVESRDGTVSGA
# Sequence of Broad substrate specificity ATP-binding cassette transporter ABCG2 (Homo sapiens) (Q9UNQ0 whole entry, looked up): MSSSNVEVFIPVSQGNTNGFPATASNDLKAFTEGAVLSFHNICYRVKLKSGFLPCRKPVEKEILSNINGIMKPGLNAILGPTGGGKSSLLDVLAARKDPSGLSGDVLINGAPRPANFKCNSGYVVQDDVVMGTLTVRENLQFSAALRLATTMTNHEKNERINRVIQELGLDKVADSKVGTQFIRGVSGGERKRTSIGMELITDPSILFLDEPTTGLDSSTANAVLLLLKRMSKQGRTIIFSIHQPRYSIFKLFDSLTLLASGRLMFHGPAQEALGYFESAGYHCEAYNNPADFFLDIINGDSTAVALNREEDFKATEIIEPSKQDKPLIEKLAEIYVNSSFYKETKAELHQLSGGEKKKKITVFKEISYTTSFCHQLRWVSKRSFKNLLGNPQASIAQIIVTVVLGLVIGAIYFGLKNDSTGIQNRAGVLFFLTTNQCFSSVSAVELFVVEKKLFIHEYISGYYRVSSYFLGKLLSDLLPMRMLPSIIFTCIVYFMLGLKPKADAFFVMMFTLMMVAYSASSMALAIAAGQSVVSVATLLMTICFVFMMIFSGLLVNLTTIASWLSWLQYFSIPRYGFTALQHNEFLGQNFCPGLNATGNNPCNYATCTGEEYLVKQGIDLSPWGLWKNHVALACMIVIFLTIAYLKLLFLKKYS
# Sequence of Glyceraldehyde-3-phosphate dehydrogenase (Homo sapiens) (P04406 whole entry, looked up): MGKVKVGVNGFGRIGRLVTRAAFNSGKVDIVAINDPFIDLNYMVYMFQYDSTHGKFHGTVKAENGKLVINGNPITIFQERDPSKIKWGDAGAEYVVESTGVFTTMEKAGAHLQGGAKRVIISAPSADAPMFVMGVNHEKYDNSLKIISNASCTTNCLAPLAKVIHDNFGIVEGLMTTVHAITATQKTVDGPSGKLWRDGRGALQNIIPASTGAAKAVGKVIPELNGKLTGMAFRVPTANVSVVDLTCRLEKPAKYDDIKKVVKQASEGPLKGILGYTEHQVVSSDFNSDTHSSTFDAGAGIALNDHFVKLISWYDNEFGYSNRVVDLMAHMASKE
structure (smiles),measurement,setting,value
N#Cc1c[nH]cc1-c1cccc2c1OC(F)(F)O2,AC50,[1],5.4 µM (active)
same,AC50,[2],4.19 µM (active)
same,outcome,[3],inactive
same,AC50,[4],1.56 µM (active)
same,AC50,[5],3.97 µM (active)
CC1(C)C(C(=O)OC(C#N)c2cccc(Oc3ccccc3)c2)C1(C)C (stereo unspecified),outcome,[6],inactive
same,AC50,[1],4.01 µM (active)
same,AC50,[2],1.44 µM (active)
same,outcome,[3],inactive
same,AC50,[4],20 µM (active)
same,outcome,[7],inactive
same,AC50,[5],4.44 µM (active)
same,outcome,[8],inactive
same,AC50,[9],13 µM (active)
same,outcome,[10],inactive
same,outcome,[11],inactive
COCC(=O)N(c1c(C)cccc1C)C(C)C(=O)OC (stereo unspecified),AC50,[1],2.5 µM (active)
same,outcome,[12],inactive
same,outcome,[2],inactive
same,outcome,[3],inactive
same,outcome,[7],inactive
same,AC50,[5],4.09 µM (active)
same,outcome,[8],inactive
same,outcome,[13],inactive
same,outcome,[11],inactive
CCN(CC)c1nc(C)cc(OP(=S)(OC)OC)n1,AC50,[1],1.59 µM (active)
same,AC50,[2],14.8 µM (active)
same,outcome,[3],inactive
same,AC50,[4],3.97 µM (active)
same,AC50,[5],0.902 µM (active)
COC(=O)c1c(C(F)F)nc(C(F)(F)F)c(C2=NCCS2)c1CC(C)C,outcome,[6],inactive
same,AC50,[1],0.277 µM (active)
same,outcome,[12],inactive
same,AC50,[2],51.4 µM (active)
same,AC50,[4],9.96 µM (active)
same,outcome,[7],inactive
same,AC50,[5],7.48 µM (active)
same,outcome,[8],inactive
same,AC50,[14],20 µM (active)
Cc1cnc(C2=NC(C)(C(C)C)C(=O)N2)c(C(=O)O)c1 (stereo unspecified),outcome,[6],inactive
same,outcome,[1],inactive
same,outcome,[2],inactive
same,outcome,[15],inactive
same,outcome,[3],inactive
same,outcome,[4],inactive
same,outcome,[7],inactive
same,outcome,[5],inactive
same,outcome,[8],inactive
same,outcome,[9],inactive
same,outcome,[13],inactive
same,outcome,[11],inactive
same,outcome,[14],inactive
CC(C)Nc1nc(Cl)nc(NC(C)C)n1,outcome,[6],inactive
same,AC50,[1],2.47 µM (active)
same,outcome,[2],inactive
same,AC50,[4],7.72 µM (active)
same,outcome,[16],inactive
same,AC50,[5],3.26 µM (active)
same,outcome,[8],inactive
Nc1c(Cl)c(F)nc(OCC(=O)O)c1Cl,outcome,[17],inactive
same,outcome,[1],inactive
same,outcome,[2],inactive
same,outcome,[15],inactive
same,outcome,[7],inactive
same,outcome,[5],inactive
same,outcome,[8],inactive
same,outcome,[9],inactive
same,outcome,[13],inactive
Nc1cnn(-c2ccccc2)c(=O)c1Cl,outcome,[1],inactive
same,outcome,[2],inactive
same,outcome,[3],inactive
same,AC50,[4],5.8 µM (active)
same,outcome,[16],inactive
same,outcome,[7],inactive
same,outcome,[5],inactive
same,outcome,[8],inactive
CC(C)=CC1C(C(=O)OCc2coc(Cc3ccccc3)c2)C1(C)C (stereo unspecified),outcome,[17],inactive
same,AC50,[1],7.48 µM (active)
same,outcome,[12],inactive
same,AC50,[2],1.71 µM (active)
same,outcome,[4],inactive
same,outcome,[7],inactive
same,AC50,[5],5.63 µM (active)
same,outcome,[8],inactive
same,outcome,[13],inactive
same,outcome,[11],inactive
